Columns and labels:
Test in all cases: DAPPL (digital affinity profiling via proximity ligation, sequencing); 10 mM Tris-HCl pH 7.5, 50 mM NaCl, 1 mM DTT, 4% glycerol, room temperature, 30 min; GST-TFs on glutathione beads, 16-mer random dsDNA library, 0.1% formaldehyde crosslink after washing; high values mean tight binding
FEV = target: T1, FEV (Homo sapiens, UniProt Q99581 1-238); details: protein: recombinant; tags: N-terminal GST; dsDNA, one strand shown
T1 sequence: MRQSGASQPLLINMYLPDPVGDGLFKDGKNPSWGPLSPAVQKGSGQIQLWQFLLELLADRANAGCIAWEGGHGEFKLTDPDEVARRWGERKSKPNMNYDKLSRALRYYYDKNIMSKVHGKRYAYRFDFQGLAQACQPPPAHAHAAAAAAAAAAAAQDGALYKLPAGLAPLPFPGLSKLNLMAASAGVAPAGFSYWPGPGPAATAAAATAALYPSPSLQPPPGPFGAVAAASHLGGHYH
Outline: (§1)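 Pools of DNA-barcoded human transcription factors, expressed in yeast as GST fusions on glutathione beads and combined with a tag-only sample, were incubated with 200 nmole of a 16-mer random double-stranded DNA library. Incubation took 30 min at room temperature in Tris/NaCl/DTT/glycerol buffer and was followed by washing, 0.1% formaldehyde crosslinking, proximity ligation (BsaI/T4 ligase, 1 h, 37 °C), PCR amplification and sequencing on an Illumina NextSeq500. Binding signal is the ratio of a hexamer's read frequency for a factor to its frequency for the tag-only sample.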

ETV5 = ETV5 (Homo sapiens, UniProt P41161 1-510); details: protein: recombinant; tags: N-terminal GST; dsDNA, one strand shown
Sequence of ETV5 (P41161 whole entry): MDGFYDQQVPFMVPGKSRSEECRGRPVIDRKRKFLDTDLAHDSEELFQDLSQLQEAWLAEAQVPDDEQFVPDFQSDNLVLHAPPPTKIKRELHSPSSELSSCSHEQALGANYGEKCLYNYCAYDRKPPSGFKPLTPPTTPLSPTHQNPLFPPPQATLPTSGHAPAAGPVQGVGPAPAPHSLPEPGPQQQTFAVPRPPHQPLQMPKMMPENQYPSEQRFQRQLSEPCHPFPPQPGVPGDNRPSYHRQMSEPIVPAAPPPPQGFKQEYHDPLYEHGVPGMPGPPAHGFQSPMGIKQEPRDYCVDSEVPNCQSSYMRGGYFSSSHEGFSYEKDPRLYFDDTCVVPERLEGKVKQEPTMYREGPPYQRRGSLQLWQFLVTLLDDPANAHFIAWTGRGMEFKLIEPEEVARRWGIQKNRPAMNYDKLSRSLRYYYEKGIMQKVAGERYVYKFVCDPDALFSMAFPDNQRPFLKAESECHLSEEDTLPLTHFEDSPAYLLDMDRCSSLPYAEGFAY
Outline: as §1

HSF1 = HSF1 (Homo sapiens, UniProt Q00613 1-529); details: protein: recombinant; tags: N-terminal GST; chain copies: 3; dsDNA, one strand shown
Sequence of HSF1 (Q00613 whole entry): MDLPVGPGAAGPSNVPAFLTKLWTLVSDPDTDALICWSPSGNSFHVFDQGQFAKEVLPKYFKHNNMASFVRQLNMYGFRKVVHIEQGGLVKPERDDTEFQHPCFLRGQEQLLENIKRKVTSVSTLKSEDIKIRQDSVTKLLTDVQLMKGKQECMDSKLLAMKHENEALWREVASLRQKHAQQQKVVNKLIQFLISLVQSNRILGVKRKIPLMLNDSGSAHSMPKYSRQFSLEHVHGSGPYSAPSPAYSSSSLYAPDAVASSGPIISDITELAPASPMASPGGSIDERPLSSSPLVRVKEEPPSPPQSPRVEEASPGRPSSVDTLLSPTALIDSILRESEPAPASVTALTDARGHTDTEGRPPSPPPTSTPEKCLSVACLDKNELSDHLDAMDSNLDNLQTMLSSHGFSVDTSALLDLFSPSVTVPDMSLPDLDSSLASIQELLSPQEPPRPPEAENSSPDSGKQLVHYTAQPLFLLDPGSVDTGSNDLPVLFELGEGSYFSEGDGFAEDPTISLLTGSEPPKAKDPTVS
Outline: as §1

SPIC = target: T2, SPIC (Homo sapiens, UniProt Q8N5J4 1-248); details: protein: recombinant; tags: N-terminal GST; dsDNA, one strand shown
T2 sequence: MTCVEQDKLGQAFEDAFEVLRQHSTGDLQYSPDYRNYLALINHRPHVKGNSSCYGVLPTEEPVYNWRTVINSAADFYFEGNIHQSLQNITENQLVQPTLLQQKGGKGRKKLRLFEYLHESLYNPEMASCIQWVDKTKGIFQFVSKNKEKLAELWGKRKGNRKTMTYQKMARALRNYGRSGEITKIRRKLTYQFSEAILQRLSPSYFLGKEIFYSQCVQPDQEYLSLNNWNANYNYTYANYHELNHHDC
Outline: as §1

ELF4 = ELF4 (Homo sapiens, UniProt Q99607 1-663); details: protein: recombinant; tags: N-terminal GST; dsDNA, one strand shown
Sequence of ELF4 (Q99607 whole entry): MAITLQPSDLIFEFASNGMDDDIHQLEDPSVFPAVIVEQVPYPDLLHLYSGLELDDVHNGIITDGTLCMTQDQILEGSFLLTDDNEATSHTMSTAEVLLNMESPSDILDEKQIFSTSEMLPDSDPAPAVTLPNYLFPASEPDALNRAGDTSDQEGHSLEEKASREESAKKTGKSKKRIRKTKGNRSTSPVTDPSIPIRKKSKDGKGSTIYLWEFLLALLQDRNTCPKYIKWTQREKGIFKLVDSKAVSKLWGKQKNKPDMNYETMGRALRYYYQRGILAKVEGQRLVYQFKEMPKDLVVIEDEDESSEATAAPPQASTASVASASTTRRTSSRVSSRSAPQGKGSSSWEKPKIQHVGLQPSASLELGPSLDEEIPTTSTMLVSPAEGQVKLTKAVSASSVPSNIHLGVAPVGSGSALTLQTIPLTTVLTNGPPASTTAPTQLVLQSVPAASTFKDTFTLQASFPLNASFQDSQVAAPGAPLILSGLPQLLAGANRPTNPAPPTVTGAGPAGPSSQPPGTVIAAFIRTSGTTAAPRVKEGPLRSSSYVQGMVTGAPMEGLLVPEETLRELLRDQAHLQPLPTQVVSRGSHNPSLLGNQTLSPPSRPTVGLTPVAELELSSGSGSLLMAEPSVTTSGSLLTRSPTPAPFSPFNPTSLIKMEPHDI
Outline: as §1

ELK4 = target: T3, ELK4 (Homo sapiens, UniProt P28324-2 1-405); details: protein: recombinant; tags: N-terminal GST; dsDNA, one strand shown
T3 sequence: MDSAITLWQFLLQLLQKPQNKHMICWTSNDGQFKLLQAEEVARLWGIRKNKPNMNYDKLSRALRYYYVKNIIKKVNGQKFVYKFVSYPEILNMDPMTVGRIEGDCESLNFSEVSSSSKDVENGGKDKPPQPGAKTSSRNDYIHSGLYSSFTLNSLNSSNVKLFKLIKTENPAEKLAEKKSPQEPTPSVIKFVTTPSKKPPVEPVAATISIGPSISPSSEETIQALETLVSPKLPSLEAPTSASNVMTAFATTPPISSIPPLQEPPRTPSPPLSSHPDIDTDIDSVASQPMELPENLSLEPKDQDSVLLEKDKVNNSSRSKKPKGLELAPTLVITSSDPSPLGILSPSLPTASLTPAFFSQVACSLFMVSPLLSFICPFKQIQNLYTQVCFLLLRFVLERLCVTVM
Outline: as §1

ETV2 = target: T4, ETV2 (Homo sapiens, UniProt O00321 1-342); details: protein: recombinant; tags: N-terminal GST; dsDNA, one strand shown
T4 sequence: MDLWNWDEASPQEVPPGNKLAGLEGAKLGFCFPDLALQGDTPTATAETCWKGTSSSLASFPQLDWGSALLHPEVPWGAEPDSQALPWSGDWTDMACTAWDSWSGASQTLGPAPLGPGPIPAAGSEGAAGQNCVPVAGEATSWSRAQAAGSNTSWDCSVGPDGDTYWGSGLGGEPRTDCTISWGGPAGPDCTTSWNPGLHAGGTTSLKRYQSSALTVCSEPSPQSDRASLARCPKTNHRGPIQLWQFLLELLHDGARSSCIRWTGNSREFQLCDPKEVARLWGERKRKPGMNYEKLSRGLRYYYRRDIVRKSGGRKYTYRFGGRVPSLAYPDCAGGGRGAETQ
Outline: as §1

ELF3 = target: T5, ELF3 (Homo sapiens, UniProt P78545 1-371); details: protein: recombinant; tags: N-terminal GST; dsDNA, one strand shown
T5 sequence: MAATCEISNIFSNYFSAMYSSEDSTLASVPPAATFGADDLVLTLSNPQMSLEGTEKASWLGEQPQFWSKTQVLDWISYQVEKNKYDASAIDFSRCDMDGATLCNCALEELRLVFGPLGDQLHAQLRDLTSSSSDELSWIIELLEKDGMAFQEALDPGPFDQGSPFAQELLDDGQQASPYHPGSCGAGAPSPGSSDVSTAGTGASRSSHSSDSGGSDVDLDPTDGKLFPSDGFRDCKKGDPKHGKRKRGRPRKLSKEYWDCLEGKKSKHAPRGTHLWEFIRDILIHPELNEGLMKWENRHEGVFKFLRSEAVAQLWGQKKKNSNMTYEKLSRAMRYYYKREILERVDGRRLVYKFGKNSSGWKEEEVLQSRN
Outline: as §1

CRX = CRX (Homo sapiens, UniProt O43186 1-299); details: protein: recombinant; tags: N-terminal GST; dsDNA, one strand shown
Sequence of CRX (O43186 whole entry): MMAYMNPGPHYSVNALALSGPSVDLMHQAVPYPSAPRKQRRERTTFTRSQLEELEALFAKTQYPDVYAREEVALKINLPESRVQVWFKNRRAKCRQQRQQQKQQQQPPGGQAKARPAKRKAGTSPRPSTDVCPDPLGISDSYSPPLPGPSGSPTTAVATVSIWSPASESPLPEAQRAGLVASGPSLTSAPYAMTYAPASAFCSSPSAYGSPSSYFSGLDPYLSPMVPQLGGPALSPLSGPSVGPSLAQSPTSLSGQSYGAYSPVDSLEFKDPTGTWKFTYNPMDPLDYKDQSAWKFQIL
Outline: as §1

ETV1 = ETV1 (Homo sapiens, UniProt P50549 1-477); details: protein: recombinant; tags: N-terminal GST; dsDNA, one strand shown
Sequence of ETV1 (P50549 whole entry): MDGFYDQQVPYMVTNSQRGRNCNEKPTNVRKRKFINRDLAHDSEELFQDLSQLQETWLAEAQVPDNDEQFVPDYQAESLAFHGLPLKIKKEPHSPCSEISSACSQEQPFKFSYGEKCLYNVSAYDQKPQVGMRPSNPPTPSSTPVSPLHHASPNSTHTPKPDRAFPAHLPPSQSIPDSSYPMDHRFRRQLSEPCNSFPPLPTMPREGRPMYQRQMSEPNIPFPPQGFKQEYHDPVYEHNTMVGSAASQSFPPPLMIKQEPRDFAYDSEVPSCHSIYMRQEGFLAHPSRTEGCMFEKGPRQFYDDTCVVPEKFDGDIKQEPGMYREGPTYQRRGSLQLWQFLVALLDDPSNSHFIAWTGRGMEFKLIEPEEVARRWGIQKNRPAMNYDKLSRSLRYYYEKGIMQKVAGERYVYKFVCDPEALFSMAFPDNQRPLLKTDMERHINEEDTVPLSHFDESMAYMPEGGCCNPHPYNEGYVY
Outline: as §1

ERF = target: T6, ERF (Homo sapiens, UniProt P50548 1-548); details: protein: recombinant; tags: N-terminal GST; dsDNA, one strand shown
T6 sequence: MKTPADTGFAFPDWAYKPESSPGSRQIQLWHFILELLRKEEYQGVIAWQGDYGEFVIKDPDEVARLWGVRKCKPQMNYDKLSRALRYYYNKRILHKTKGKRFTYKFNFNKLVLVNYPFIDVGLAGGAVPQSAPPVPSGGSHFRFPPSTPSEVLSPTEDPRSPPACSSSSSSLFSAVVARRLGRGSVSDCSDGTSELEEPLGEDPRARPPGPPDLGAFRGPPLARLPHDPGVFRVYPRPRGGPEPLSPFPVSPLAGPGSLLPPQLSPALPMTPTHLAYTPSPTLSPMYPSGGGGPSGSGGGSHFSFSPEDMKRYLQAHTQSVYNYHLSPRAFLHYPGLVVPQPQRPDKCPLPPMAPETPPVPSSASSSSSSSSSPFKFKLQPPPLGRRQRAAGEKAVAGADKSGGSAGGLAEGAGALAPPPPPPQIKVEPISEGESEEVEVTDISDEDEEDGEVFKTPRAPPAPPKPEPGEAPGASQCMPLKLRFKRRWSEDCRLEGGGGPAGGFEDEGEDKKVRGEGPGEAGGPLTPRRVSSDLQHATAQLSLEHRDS
Outline: as §1

ETV3L = target: T7, ETV3L (Homo sapiens, UniProt Q6ZN32 1-361); details: protein: recombinant; tags: N-terminal GST; dsDNA, one strand shown
T7 sequence: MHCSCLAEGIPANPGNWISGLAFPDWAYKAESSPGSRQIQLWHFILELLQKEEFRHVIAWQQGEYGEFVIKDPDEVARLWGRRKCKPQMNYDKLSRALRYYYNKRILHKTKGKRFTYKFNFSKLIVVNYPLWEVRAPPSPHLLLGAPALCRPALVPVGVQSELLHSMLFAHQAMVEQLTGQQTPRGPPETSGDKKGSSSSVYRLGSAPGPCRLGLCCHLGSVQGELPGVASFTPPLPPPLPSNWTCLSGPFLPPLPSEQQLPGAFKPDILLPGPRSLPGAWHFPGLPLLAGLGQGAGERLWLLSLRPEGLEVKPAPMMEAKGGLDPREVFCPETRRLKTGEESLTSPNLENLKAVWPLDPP
Outline: as §1

ETS2 = target: T8, ETS2 (Homo sapiens, UniProt P15036 1-469); details: protein: recombinant; tags: N-terminal GST; dsDNA, one strand shown
T8 sequence: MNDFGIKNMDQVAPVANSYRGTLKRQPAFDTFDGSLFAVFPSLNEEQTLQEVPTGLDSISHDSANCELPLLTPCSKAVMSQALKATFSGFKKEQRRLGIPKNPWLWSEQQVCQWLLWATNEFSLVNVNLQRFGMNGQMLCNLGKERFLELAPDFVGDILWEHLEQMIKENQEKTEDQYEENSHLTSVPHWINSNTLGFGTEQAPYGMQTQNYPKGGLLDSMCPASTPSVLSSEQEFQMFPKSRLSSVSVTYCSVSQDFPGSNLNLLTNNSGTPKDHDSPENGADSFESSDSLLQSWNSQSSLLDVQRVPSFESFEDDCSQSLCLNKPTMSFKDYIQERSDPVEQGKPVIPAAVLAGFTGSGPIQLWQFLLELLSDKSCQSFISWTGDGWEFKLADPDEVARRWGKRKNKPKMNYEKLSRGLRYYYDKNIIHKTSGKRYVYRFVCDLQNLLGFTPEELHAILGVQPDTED
Outline: as §1

SPDEF = target: T9, SPDEF (Homo sapiens, UniProt O95238 1-335); details: protein: recombinant; tags: N-terminal GST; dsDNA, one strand shown
T9 sequence: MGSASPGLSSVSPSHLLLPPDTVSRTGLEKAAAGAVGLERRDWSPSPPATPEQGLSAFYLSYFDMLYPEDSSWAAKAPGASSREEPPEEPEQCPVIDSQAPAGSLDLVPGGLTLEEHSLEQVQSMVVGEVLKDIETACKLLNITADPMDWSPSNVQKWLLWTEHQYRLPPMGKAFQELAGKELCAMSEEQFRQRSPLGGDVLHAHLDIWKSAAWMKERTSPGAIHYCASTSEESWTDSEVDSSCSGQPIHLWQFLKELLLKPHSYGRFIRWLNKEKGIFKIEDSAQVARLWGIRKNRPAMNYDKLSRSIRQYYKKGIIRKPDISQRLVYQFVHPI
Outline: as §1

ETV7 = target: T10, ETV7 (Homo sapiens, UniProt Q9Y603 1-341); details: protein: recombinant; tags: N-terminal GST; dsDNA, one strand shown
T10 sequence: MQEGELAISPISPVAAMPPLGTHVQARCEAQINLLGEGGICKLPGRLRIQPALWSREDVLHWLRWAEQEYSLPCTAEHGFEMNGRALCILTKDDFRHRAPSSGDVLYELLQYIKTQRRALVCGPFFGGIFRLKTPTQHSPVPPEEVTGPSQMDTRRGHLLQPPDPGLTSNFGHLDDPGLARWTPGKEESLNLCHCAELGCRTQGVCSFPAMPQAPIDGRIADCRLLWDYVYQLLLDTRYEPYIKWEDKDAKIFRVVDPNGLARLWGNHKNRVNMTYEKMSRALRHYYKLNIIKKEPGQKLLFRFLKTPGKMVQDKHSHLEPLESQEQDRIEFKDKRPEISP
Outline: as §1

ELF5 = target: T11, ELF5 (Homo sapiens, UniProt Q9UKW6-2 1-255); details: protein: recombinant; tags: N-terminal GST; dsDNA, one strand shown
T11 sequence: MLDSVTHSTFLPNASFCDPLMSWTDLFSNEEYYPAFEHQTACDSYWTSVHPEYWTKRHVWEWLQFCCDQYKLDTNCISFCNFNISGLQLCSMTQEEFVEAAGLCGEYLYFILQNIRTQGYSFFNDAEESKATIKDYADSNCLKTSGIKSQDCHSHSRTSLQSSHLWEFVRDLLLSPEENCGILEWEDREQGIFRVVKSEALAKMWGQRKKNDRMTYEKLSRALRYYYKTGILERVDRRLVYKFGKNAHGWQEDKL
Outline: as §1

ETV3 = target: T12, ETV3 (Homo sapiens, UniProt P41162-2 1-143); details: protein: recombinant; tags: N-terminal GST; dsDNA, one strand shown
T12 sequence: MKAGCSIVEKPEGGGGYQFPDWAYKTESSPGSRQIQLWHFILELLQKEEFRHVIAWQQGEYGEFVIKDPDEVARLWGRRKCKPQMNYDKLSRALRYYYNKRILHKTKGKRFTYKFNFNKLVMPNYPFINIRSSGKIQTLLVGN
Outline: as §1

ETV6 = ETV6 (Homo sapiens, UniProt P41212 1-452); details: protein: recombinant; tags: N-terminal GST; dsDNA, one strand shown
Sequence of ETV6 (P41212 whole entry): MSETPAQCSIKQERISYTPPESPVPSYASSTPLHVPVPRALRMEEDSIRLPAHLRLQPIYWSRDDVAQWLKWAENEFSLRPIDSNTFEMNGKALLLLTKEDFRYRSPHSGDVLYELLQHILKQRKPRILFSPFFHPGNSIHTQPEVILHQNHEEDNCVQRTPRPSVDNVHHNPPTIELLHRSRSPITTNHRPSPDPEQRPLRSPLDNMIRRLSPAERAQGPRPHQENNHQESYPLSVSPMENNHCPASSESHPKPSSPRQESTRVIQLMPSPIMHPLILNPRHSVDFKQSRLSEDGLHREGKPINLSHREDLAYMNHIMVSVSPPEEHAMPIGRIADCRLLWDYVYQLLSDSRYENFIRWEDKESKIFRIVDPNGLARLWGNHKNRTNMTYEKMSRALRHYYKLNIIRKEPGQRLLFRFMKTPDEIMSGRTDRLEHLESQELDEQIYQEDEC
Outline: as §1

With TAAATC the binding signal (FEV) was 1.21 fold enrichment (6-mer frequency, TF over GST control), the binding signal (ETV5) was 1.23 fold enrichment (6-mer frequency, TF over GST control) and the binding signal (HSF1) was 1.9 fold enrichment (6-mer frequency, TF over GST control). For the same sequence, the binding signal (SPIC) was 1.2 fold enrichment (6-mer frequency, TF over GST control), the binding signal (ELF4) was 1.3 fold enrichment (6-mer frequency, TF over GST control) and the binding signal (ELK4) was 1.27 fold enrichment (6-mer frequency, TF over GST control). The binding signal (ETV2) was 1.12 fold enrichment (6-mer frequency, TF over GST control), the binding signal (ELF3) was 1.2 fold enrichment (6-mer frequency, TF over GST control) and the binding signal (CRX) was 2.81 fold enrichment (6-mer frequency, TF over GST control). The binding signal (ETV1) was 1.26 fold enrichment (6-mer frequency, TF over GST control), the binding signal (ERF) was 1.24 fold enrichment (6-mer frequency, TF over GST control) and the binding signal (ETV3L) was 1.29 fold enrichment (6-mer frequency, TF over GST control). For the same sequence, the binding signal (ETS2) was 1.33 fold enrichment (6-mer frequency, TF over GST control), the binding signal (SPDEF) was 1.33 fold enrichment (6-mer frequency, TF over GST control) and the binding signal (ETV7) was 1.22 fold enrichment (6-mer frequency, TF over GST control). The binding signal (ELF5) was 1.15 fold enrichment (6-mer frequency, TF over GST control), the binding signal (ETV3) was 1.18 fold enrichment (6-mer frequency, TF over GST control) and the binding signal (ETV6) was 1.29 fold enrichment (6-mer frequency, TF over GST control).

— article PMC7862700, “An all-to-all approach to the identification of sequence-specific readers for epigenetic DNA modifications on cytosine”
